Results taken from PubChem BioAssay (EPA / NIEHS).
Records with an inconclusive call do not appear. Activity calls are given as the source filed them. How the source made its calls: active means hit-call score of the fitted dose curve at least 0.9, where 1 is the maximum; inconclusive means response in the unintended direction; inactive means score below 0.9.

assay: Tanguay_ZF_120hpf_TR_legacy: (Legacy) Oregon State University Tanguay Lab 120 Hour Post-fertilization zebrafish Assay for Touch Response (AID 2283667)
Procedure: Tanguay_ZF_120hpf_legacy is a whole embryo, multiplexed endpoint assay using zebrafish larvae exposed for 120 hours post fertilization on a 96-well plate.Tanguay_ZF_120hpf_TR_legacy is one of one assay component(s) measured or calculated from the Tanguay_ZF_120hpf_legacy assay. It is designed to make measurements of zebrafish development as detected with brightfield microscopy of developing zebrafish embryos.Data from the assay component Tanguay_ZF_120hpf_TR_legacy was analyzed into 1 assay endpoints. This assay endpoint, Tanguay_ZF_120hpf_TR_legacy, was analyzed in the positive analysis fitting direction relative to DMSO as the negative control and baseline of activity. Using a type of morphology reporter, gain-of-signal activity can be used to understand changes in developmentals as they relate to the whole embryo. To generalize the intended target to other relatable targets, this assay endpoint is annotated to the zebrafish development intended target family, where the subfamily is embryonic functional response.
Zebrafish husbandry: Tropical 5D wild-type adult zebrafish were housed in at an approximate density of 1000 per 100 gallon tank at the Sinnhuber Aquatic Research Laboratory, Oregon State University, Corvallis, OR. Each tank was kept at standard laboratory conditions of 28C on a 14-h light/10-h dark photoperiod in fish water consisting of reverse osmosis water supplemented with a commercially available salt (Instant Ocean). Spawning funnels were placed into the tanks the night prior, and embryos were collected and staged. […] Ten microliters of each row of dilution plate 2 was added to 2 exposure plates. The final DMSO concentration used was 0.64% (vol/vol). Thirty-two embryos were also exposed to 5uM trimethyltin chloride (positive control). Plates were sealed to prevent evaporation and foil covered to reduce light exposure and kept in a 28C incubator. Embryos were statically exposed until 120 hpf. At 24 hpf, embryos were assessed for photomotor response using a custom photomotor response analysis tool (PRAT) and for developmental toxicity endpoints (MO24: mortality at 24 hpf, DP: developmental progression, SM: spontaneous movement, and NC: notochord distortion). At 120 hpf, locomotor activity was measured using Viewpoint Zebralab and assessed for 18 endpoints. Zebrafish acquisition and analysis program (ZAAP), a custom program designed to inventory, acquire, and manage zebrafish data, was used to collect developmental endpoints as either present or absent (i.e., binary responses were recorded). If mortality occurred for an embryo (at either 24 or 120 hpf), the non-mortality endpoints were not measured.

For `O=[N+]([O-])C(CO)(CO)CO`, which outcome is on record?
The outcome was “inactive”.

Which outcome does the source give for `Cc1ccc(C)c(O)c1C` here?
The outcome was “inactive”.

With `CCNc1cccc(C)c1` as the compound, how does the outcome read?
The outcome was “inactive”.

For `NC(=O)Cn1c(=O)cc(CCN2CCN(c3nccc4sccc34)CC2)c2ccc(F)cc21`, which outcome is on record?
Its outcome is “inactive”.

Which outcome does the source give for `CC(C)c1ccc(C(=O)N=C(N)N)cc1S(C)(=O)=O` here?
The outcome was “inactive”.

Which outcome does the source give for `COc1cc(S(=O)(=O)O)c(C)cc1N=Nc1c(O)ccc2cc(S(=O)(=O)O)ccc12` here?
Its outcome is “inactive”.

For `CCCCCCCCCCCCCCCC`, which outcome is on record?
The outcome was “inactive”.

For `O=c1c(O)c(-c2ccc(O)c(O)c2)oc2cc(O)cc(O)c12`, which outcome is on record?
The outcome was “inactive”.

For `FC(F)(F)C(F)(F)C(F)(F)C(F)(F)C(F)(F)C(F)(F)CCI`, which outcome is on record?
Its outcome is “inactive”.

With `CCCCCCCCCCCC(=O)OC` as the compound, how does the outcome read?
Its outcome is “inactive”.

With `Cc1ccc(C(C)C)c(O)c1` as the compound, how does the outcome read?
Its outcome is “inactive”.

For `NCC1(Cc2noc(=O)[nH]2)CCCCC1`, which outcome is on record?
The outcome was “inactive”.

For `Cc1oc(-c2ccccc2)nc1CCOc1cccc2c1ccn2CCC(=O)O`, which outcome is on record?
The outcome was “inactive”.

For `CCCCCC(=O)O`, which outcome is on record?
Its outcome is “inactive”.

Which outcome does the source give for `Cc1ccc(Cl)cc1` here?
Its outcome is “inactive”.

Which outcome does the source give for `COCCOC[C@H](CC1(C(=O)NC2CCC(C(=O)O)CC2)CCCC1)C(=O)Oc1ccc2c(c1)CCC2` (stereo not given in full) here?
The outcome was “inactive”.

For `CCCc1cc(=O)[nH]c(=S)[nH]1`, which outcome is on record?
The outcome was “inactive”.

With `CC(=O)OCCOCCOCCOC(C)=O` as the compound, how does the outcome read?
Its outcome is “inactive”.

With `Cc1ccc(C)c(C)c1` as the compound, how does the outcome read?
The outcome was “inactive”.

Which outcome does the source give for `COC(=O)c1ccc(O)cc1` here?
Its outcome is “inactive”.

With `OC[C@@H](O)[C@@H](O)[C@H](O)[C@H](O)CO` as the compound, how does the outcome read?
The outcome was “inactive”.

Which outcome does the source give for `O=C(O)Cc1ccccc1Nc1c(Cl)cccc1Cl` here?
The outcome was “inactive”.

For `CCCCCCCCCCC`, which outcome is on record?
Its outcome is “inactive”.

With `CC(=O)OC/C=C(\C)CCC=C(C)C` as the compound, how does the outcome read?
The outcome was “inactive”.

For `C=CCOC(=O)c1ccccc1C(=O)OCC=C`, which outcome is on record?
The outcome was “inactive”.

Which outcome does the source give for `CCCCCCCCCCCCCO` here?
Its outcome is “inactive”.

With `CC(CO)OC(C)CO` (stereo not given) (tested in a mixture with another compound) as the compound, how does the outcome read?
Its outcome is “inactive”.

For `CN[C@H]1CC[C@@H](c2ccc(Cl)c(Cl)c2)c2ccc(S(N)(=O)=O)cc21`, which outcome is on record?
Its outcome is “inactive”.

Which outcome does the source give for `Nc1nc(N)c2nc(CNc3ccc(C(=O)N[C@@H](CCC(=O)O)C(=O)O)cc3)cnc2n1` here?
Its outcome is “inactive”.

Which outcome does the source give for `COc1ccc(C)cc1N` here?
The outcome was “inactive”.

With `Nc1ccccc1N` as the compound, how does the AC50 read?
Its AC50 is 77 µM (active).

For `O=c1[nH]cc(F)c(=O)[nH]1`, which outcome is on record?
Its outcome is “inactive”.

With `Cc1cc(=O)[nH]c(=S)[nH]1` as the compound, how does the outcome read?
The outcome was “inactive”.

For `Cc1c(C(=O)O)c(O)cc2c1C(=O)c1c(O)c([C@@H]3O[C@H](CO)[C@@H](O)[C@H](O)[C@H]3O)c(O)c(O)c1C2=O`, which outcome is on record?
Its outcome is “inactive”.

For `Oc1ccc2c(c1)OC[C@@H](N1CCC(O)(c3ccc(F)cc3)CC1)[C@H]2O`, which outcome is on record?
Its outcome is “inactive”.

For `CCCCC(CC)COC(=O)CC(C(=O)OCC(CC)CCCC)S(=O)(=O)O` (stereo not given), which outcome is on record?
Its outcome is “inactive”.

With `CCOc1ccc2c(c1)C(C)=CC(C)(C)N2` as the compound, how does the outcome read?
The outcome was “inactive”.

Which outcome does the source give for `C=CCc1ccc(O)c(OC)c1` here?
The outcome was “inactive”.

Which outcome does the source give for `Cc1nc(-c2ccc3c(c2)CCN(CCC2CCC(NC(=O)/C=C/c4ccc(F)cc4)CC2)CC3)no1` (stereo not given) here?
The outcome was “inactive”.

Which outcome does the source give for `CN1CCCC1=O` here?
The outcome was “inactive”.
